Compounds without any hit were thinned out: in the full panel of roughly 79,000, 15% have a hit. Calls of active or inactive are those of the source. Rule as the data show it: active = growth inhibition above about 70%; inactive = the rest.
Tests used:
[1] = NCI Yeast Anticancer Drug Screen. Data for the rad50 strain (AID 155);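 also: 0% = growth of vehicle-only cultures of the same strain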; conditions: S. cerevisiae rad50 strain growth inhibition; at 50.0 µM; active compounds read high
Summary of the method: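 Growth of the mutant yeast was measured after compound exposure and referenced to vehicle-treated cultures.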

[2] = NCI Yeast Anticancer Drug Screen. Data for the mec2-1 strain (AID 157); conditions: S. cerevisiae mec2-1 strain, at 50.0 µM, active compounds read high
Summary of the method: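 Vehicle-treated cultures served as reference for growth inhibition of compound-exposed mec2-1 yeast.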

[3] = NCI Yeast Anticancer Drug Screen. Data for the sgs1 mgt1 strain (AID 161);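 also: 0% = growth of cultures given vehicle only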; conditions: S. cerevisiae sgs1 mgt1 strain, at 50.0 µM, active compounds read high
Summary of the method: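 Mutant yeast exposed to compound; growth scored against vehicle-only wells.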

[4] = NCI Yeast Anticancer Drug Screen. Data for the bub3 strain (AID 167); conditions: S. cerevisiae bub3 mutant strain, at 50.0 µM, active compounds read high
Summary of the method: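 Whole-cell yeast assay. The mutant strain was incubated with compounds, and growth inhibition was determined by comparison with vehicle-treated cells.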

[5] = NCI Yeast Anticancer Drug Screen. Data for the mlh1 rad18 strain (AID 175); conditions: S. cerevisiae mlh1 rad18 strain growth inhibition; at 50.0 µM; active compounds read high
Summary of the method: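 Vehicle-treated cultures served as the reference for growth inhibition in a yeast strain carrying DNA damage repair alterations exposed to each compound.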

[6] = NCI Yeast Anticancer Drug Screen. Data for the cln2 rad14 strain (AID 165);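 also: 0% = growth equal to vehicle treated cultures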; conditions: S. cerevisiae cln2 rad14 strain, at 50.0 µM, active compounds read high
Summary of the method: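 Each compound was tested on cln2 rad14 yeast. Inhibition of growth was calculated against vehicle-exposed controls.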

Measured: growth inhibition

OCC1C2C=CC(O2)[C@H]1CO (stereo not given in full)
inactive: [1] 1.65% | [2] -3.75% | [3] -11.8% | [4] -24.9% | [5] -6.95%

CCOc1ccccc1NC(=O)CC(=O)N1N=C(C)C(N=Nc2ccccc2C(=O)O)C1=O (stereo not given)
inactive: [1] 18.1% | [2] 3.5% | [3] 1.6% | [4] -3.35% | [5] 17.6%

COc1cc(OC)c(C(=O)c2ccccc2N)c(OC)c1
inactive: [1] -3.2% | [3] -1.5% | [6] 6.55% | [4] -8.45% | [5] 9.4%

C[C@H](CCC(=O)NCCS(=O)(=O)O)[C@H]1CC[C@H]2[C@@H]3CC[C@@H]4C[C@H](O)CC[C@]4(C)[C@H]3CC[C@]12C
inactive: [1] 2.9% | [3] 5.65% | [6] -9.3% | [4] -5.55% | [5] 14.8%

C[n+]1c(-c2ccc(/C=N/NC(=O)C(=O)N/N=C/c3ccc(-c4cn5ccsc5[n+]4C)cc3)cc2)cn2ccsc21
active: [1] 85.5% | [3] 86.8% | [6] 76.6% | [4] 88.7% | [5] 86.5%

COc1ccc(C2C(C#N)=C(N)NC(=O)C2C(N)=O)cc1 (stereo not given)
inactive: [1] -12.6% | [3] -16.8% | [6] -0.1% | [4] -4.05% | [5] -19.4%

Nc1ncnc2c1ncn2CCOCC(O)CO (stereo not given)
inactive: [1] -0.75% | [3] -5.95% | [6] -15.4% | [4] -7.7% | [5] -19.9%

C=CCOCn1ccc(NC(=O)c2ccccc2)nc1=O
inactive: [1] -58% | [3] -37% | [6] -3.15% | [4] -8.4% | [5] -22.3%

O=CNc1ccccc1-c1ccccc1
inactive: [1] -33.3% | [3] -18% | [6] -17.1% | [4] -0.15% | [5] 2.55%

C=CC1CC[N-]CC1.[Cl][Cu][Cl]
inactive: [1] 6.4% | [3] 2.75% | [6] -7.6% | [4] -14.6% | [5] 6.35%

CCCCC(CCC)OC(=O)Nc1cccc2ccccc12 (stereo not given)
inactive: [1] 35.1% | [3] 3.35% | [6] -16.1% | [4] -0.15% | [5] 40%

From PubChem BioAssay (NCI)
